Bioassay records as filed in PubChem.
GLP1R cytotox: cytotoxicity in counter-screen for GLP-1R inverse agonists; HEK293 cAMP-luciferase reporter cells, luminescence, 24 h; Potency, µM (series often up to 38.3 µM), for inactives: at the top dose activity change, negative = inhibition, actives largely listed as inhibitors; hit rate 0.13% among 410,000;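 further: loss of luciferase light is scored as toxicity; on the % scale 0 is the no-effect control and ±100 the full control effect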
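1536-well qHTS counterscreen of the MLSMR; 200 cells/uL, 12 h pre-incubation, 23 nL cpd, 24 h at 37 deg C 5% CO2, luciferase detection reagent, 12 min RT, luminescence. Inhibition = undesired.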
GLP1R ag: activates the human GLP-1 receptor | HEK293 GLP-1R CRE-luciferase, luminescence, 4-6 h; cells express a hypersensitive GLP-1R form | hit rate 0.007% among 380,000 | Potency, µM (top dose mostly 45.6 µM), without a hit: at the highest dose activation, actives largely listed as activators; further: % of control where 0% means no effect
Target sequence (P43220 whole entry, looked up): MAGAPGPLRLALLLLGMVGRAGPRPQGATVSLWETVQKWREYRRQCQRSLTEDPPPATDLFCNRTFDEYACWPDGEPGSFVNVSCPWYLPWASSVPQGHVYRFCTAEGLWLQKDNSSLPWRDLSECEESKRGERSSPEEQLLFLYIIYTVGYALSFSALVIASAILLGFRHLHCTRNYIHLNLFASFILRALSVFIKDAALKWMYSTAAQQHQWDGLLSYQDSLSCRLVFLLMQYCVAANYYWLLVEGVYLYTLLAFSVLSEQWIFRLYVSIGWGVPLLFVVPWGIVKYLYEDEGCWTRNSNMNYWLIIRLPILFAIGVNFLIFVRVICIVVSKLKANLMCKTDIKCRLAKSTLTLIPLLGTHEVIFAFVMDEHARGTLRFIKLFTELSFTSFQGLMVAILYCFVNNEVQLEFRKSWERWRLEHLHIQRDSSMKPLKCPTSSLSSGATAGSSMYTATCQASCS
GLP1R inv ag: inverse agonists of human GLP-1 receptor. HEK293 GLP-1R CRE-luciferase, luminescence, 24 h; GLP-1R form is constitutively active. Potency, µM (top dose mostly 38.3 µM), for inactives: at the top dose activity change, negative = inhibition, most hits filed as inhibitors. hit rate 1.6% among 410,000. AID 624417; further: on the % scale 0 is the no-effect control and ±100 the full control effect; nearly all actives have a fitted effect of over 55% in size
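qHTS in 1536-well format: reporter HEK293 cells expressing constitutive GLP-1R activity in DMEM + 10% Nu serum, 24 hr with compounds at 37 deg C, luminescence read after 12 min with detection reagent.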
* = called active by the depositor; ? = inconclusive; . = no result shown. The list is not random: actives were taken first. Their share in the collection is about 1.7%. The call rests on the fitted dose curve; in most records, active means well fitted curve in the direction sought with a large enough effect; inconclusive means small, poorly fitted or top-dose-only effect, or another doubt; inactive means no such curve, though single readings can be large; an effect the other way counts as inactive or inconclusive. Potency means the concentration at half of the fitted maximal effect.

SMILES | GLP1R cytotox | GLP1R ag | GLP1R inv ag
CC(C)c1ccc(NC(=O)Cc2ccc(NC3=NC4CS(=O)(=O)CC4S3)cc2)cc1 (stereo not drawn) | 5.0% | -5.5% | 12.8%
O=C(COC(=O)CNC(=O)c1ccccc1F)NC12CC3CC(CC(C3)C1)C2 | 5.1% | -3.9% | 19.0%
O=C(c1ccc(OC2CCN(Cc3ccc(C(F)(F)F)cc3)CC2)cc1)N1CCCCC1 | -4.4% | 6.2% | ?
N#Cc1ccc(/C=N/N=C(N)N)cc1 | -14.1% | -9.5% | 9.6%
CC1CCN(S(=O)(=O)c2nnc(NC(=O)c3ccccc3Br)s2)CC1 | 0.7% | -1.7% | 1.3%
COc1cccc(N(Cc2nnc3n2CCCCC3)C(=O)Nc2cccc(Cl)c2)c1 | 2.5% | 4.9% | -19.5%
CCOC(=O)C1CCN(C(=O)Cn2c(=O)oc3cc(S(=O)(=O)N4CCC(C)CC4)ccc32)CC1 | 5.8% | . | 16.2%
CCOC(=O)c1c(C)[nH]c(CCC(=O)NCc2cc(OC)c(OC)c(OC)c2)c1C | 0.9% | . | 10.1%
CCOC(=O)c1[nH]c2c(c1Cc1ccccc1)C(=O)CC(c1ccc(C(C)(C)C)cc1)C2 (stereo not drawn) | 0.3% | . | 11.2µM*
COc1cccc(CNC(=O)CCn2cccn2)c1 | 2.0% | . | 5.4%
C=CCNC(=S)NN=C1CCCCCCC1 | ? | 14.1% | 3.55µM*
O=C1c2ccccc2C2(c3cc(C(F)(F)F)cc(C(F)(F)F)c3)NCCN12 (stereo not drawn) | -14.7% | 20.4% | 10µM*
COc1cc(Cl)c(C)cc1Nc1c2c(nc3ccccc13)CCC2 | ? | . | 11.2µM*
O=C(Nc1nc(-c2ccc(Br)cc2)cs1)c1cccnc1 | -2.4% | 4.3% | 23.1%
CSc1nc(Cl)c(Br)c(Nc2c[nH]c(=O)[nH]c2=O)n1 | 1.2% | 2.7% | 31.7%
O=C(Nc1ccc(Br)cc1)Nc1ccccc1Cl | -3.5% | 19.6% | ?
Cc1ccc2c(Br)cc(Br)c(O)c2n1 | . | 18.9% | .
COc1ccc(N(Cc2ccccc2)C(=O)CSc2nnc(Cn3nnc4ccccc43)o2)cc1 | -9.6% | 6.5% | ?
CCOC(=O)C1CCCN(C(=O)c2[nH]c3ccccc3c2Sc2ccc(Cl)cc2)C1 (stereo not drawn) | ? | . | 11.2µM*
COc1ccc(CN2C(=O)C(CC(=O)NCCc3ccccn3)CC(C(=O)N(C(C)C)C(C)C)=C2C)cc1 (stereo not drawn) | 5.2% | 7.8% | 9.4%
COc1ccc(COC(=O)c2[nH]c3c(c2C)C(=O)CC(c2ccc(OC)c(OC)c2)C3)cc1 (stereo not drawn) | 1.2% | . | -22.9%
O=C1CCCCC1Sc1nnc(-c2ccc3c(c2)OCO3)o1 (stereo not drawn) | -7.3% | -4.5% | 3.16µM*
CCN(CC)CC#CC(OC)(c1ccccc1)c1ccccc1 | -9.2% | -1.1% | 5.01µM*
C=CCc1ccc(O)c(-c2cc(CC=C)ccc2O)c1 | -3.3% | 2.3% | 11.2µM*
O=C1CCCC/C1=N\Nc1ccc(OCc2ccccc2)cc1 | -23.2% | 4.7% | 2.82µM*
SMILES | GLP1R cytotox | GLP1R ag | GLP1R inv ag
O=C(Cc1ccccc1[N+](=O)[O-])NCC1(c2cccc3c2OCO3)OCCO1 | 1.7% | 1.3% | -1.0%
CCOc1cc(C(=O)Nc2ccc3nc(Nc4cccc(Cl)c4)cc(C)c3c2)cc(OCC)c1OCC | -11.5% | -0.8% | 5.62µM*
Cc1[nH]c2ccccc2c1C(c1ccccc1)c1ccc(Cl)s1 (stereo not drawn) | -13.1% | . | 10µM*
CN1CC(=O)N(CC(=O)Nc2ccc(N3CCOCC3)cc2)C1=O | -8.4% | 2.8% | 18.8%
Cc1ccc(C2=NN(C(=O)CCC(=O)O)C(c3cccc([N+](=O)[O-])c3)C2)cc1 (stereo not drawn) | -0.3% | -2.9% | 17.5%
CC(C)Cc1ccc(CN2CCCC(NC(=O)c3ccoc3)C2)cc1 (stereo not drawn) | ? | 2.9% | 8.91µM*
O=C(NC(c1ccc(F)cc1)c1ccc2ccccc2n1)C1CCN(CCOc2ccc(F)cc2)CC1 (stereo not drawn) | ? | -1.7% | ?
O=C(Nc1nnc(S(=O)(=O)N2CCCc3ccccc32)s1)c1ccccc1Br | -0.2% | . | ?
C=CCc1ccc(OCC(O)CO)c(OC)c1 (stereo not drawn) | 11.7% | 0.7% | -5.5%
COC(=O)c1ccccc1NC(=O)CSc1nc(=O)cc(N)n1-c1ccccc1 | 30.0% | . | -3.4%
Cc1cc(OCC(=O)NCCCN(C)C)cc(C)c1Br | 13.6% | 0.5% | 2.82µM*
CCCc1ccc(C(=O)NNc2cccc(C)c2)cc1 | ? | 11.5% | 2.82µM*
Cc1ccc(S(=O)(=O)c2cnc(SCC(=O)Nc3ccc4c(c3)OCCO4)[nH]c2=O)cc1 | -1.8% | 0.5% | 11.7%
Cc1cc(NCCCN2CCOCC2)n2nc(C)c(-c3ccc(F)cc3)c2n1 | -2.1% | 17.1% | ?
Cc1nc(S(=O)(=O)N(C)c2ccccc2)c(C#N)c(C)c1Cl | 61.6% | -7.4% | 5.62µM*
CCOC(=O)c1nnn(-c2nonc2N)c1CSc1ccccc1 | 4.4% | 3.4% | -5.9%
O=C(CN1CCN(CC(=O)Nc2ccccc2F)CC1)Nc1cccc(F)c1 | -8.3% | 7.2% | 7.6%
Cc1ccc(S(=O)(=O)N(CC(=O)Nc2ccccc2C(=O)O)c2ccccc2C)cc1 | 12.0% | 0.2% | ?
Cc1nc(-c2ccc(OCC(C)C)c(C#N)c2)sc1C(=O)O | . | -12.1% | .
CCCCCCCCCCCCCCCCn1cc[n+](CC(C)=O)c1 | ? | -1.0% | 4.47µM*
COc1cccc(CNc2nc3cc(-c4ccccc4CO)sc3c(=O)n2C)c1 | -17.4% | 5.1% | ?
O=C(CSc1ccccc1)NCCCc1ccccc1 | 0.1% | 6.6% | ?
CCOc1ccc(NC(=O)c2cc(-c3ccc(C)c(F)c3)on2)c([N+](=O)[O-])c1 | 0.0% | . | 8.6%
COCCNC(=O)C(c1ccc(C)cc1)N(Cc1ccco1)C(=O)CCC(=O)Nc1ccccn1 (stereo not drawn) | 21.5% | 4.0% | 17.6%
Cc1ccc(S(=O)(=O)N2CCCCC2C(=O)Nc2ccc(N(C)C)cc2)cc1 (stereo not drawn) | -13.1% | 11.4% | 7.08µM*
SMILES | GLP1R cytotox | GLP1R ag | GLP1R inv ag
CCOC(=O)c1ccc(NC(=O)Nc2c[nH]c(=O)[nH]c2=O)cc1 | -0.7% | . | -13.0%
CCOc1cccc(C2c3[nH]c4ccccc4c3CCN2C(=O)CSc2ccccc2)c1 (stereo not drawn) | -0.2% | . | ?
CC(C)(C)C1CCN2CCCC(c3ccc([N+](=O)[O-])cc3)(C1)C21OCCO1 (stereo not drawn) | -12.3% | -0.8% | -2.9%
O=C(NCC(c1cccnc1)N1CCc2ccccc21)C(=O)Nc1ccccc1F (stereo not drawn) | 17.1% | . | ?
Cc1cc(Nc2cccc(Cl)c2)nc2ccc(NC(=O)COc3ccc(Cl)cc3)cc12 | -2.4% | -0.6% | -20.8%
Cc1cccc(NC(=O)C2C(c3ccccc3)C2(Cl)Cl)c1 (stereo not drawn) | 7.9% | 19.6% | ?
Nc1nc(N=Nc2ccc(O)cc2)cc(=O)[nH]1 | 10µM* | 0.7% | -8.5%
